C2C12 statin – suppressors of simvastatin-induced myotoxicity in C2C12 myotubes; ATP luminescence, 48 h; scaled: DMSO 0, geranylgeraniol control 100; rescue of ATP level, % at 7.49 µM; actives 0.78% (n = 330,000);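 active = mean ATP rescue above about 67%, or every replicate alone reaching that limit, limit read from the data, passing the limit was not always enough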;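 note: myotubes were challenged with 10 µM simvastatin during compound exposure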
NSD2 HMT inh – blocks human histone methyltransferase NSD2 | O96028 | actives 0.54% (n = 310,000) | inhibition, % at 12.5 µM | NSD2 peptide methylation, AlphaScreen, 120 min; in the data active = inhibition above about 50%
PglD inh – PglD (C. jejuni) enzyme inhibition. actives 0.098% (n = 360,000). inhibition, % at 12.5 µM. purified PglD enzyme, DTNB colorimetric CoA detection; in the data active = inhibition above about 16%, passing the limit was not always enough
miR122 inh – inhibitors of miR-122 in Huh7 cells | Huh7 miR-122 Renilla luciferase sensor, 48 h; neutral wells = 0, positive control = 100 | activation (reporter increase), % at 12.5 µM | actives 0.3% (n = 340,000) | AID 602342;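 active = mean replicate activation score at least 90 and every replicate individually at or above 90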;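 note: higher luciferase means less miR-122 activity so hits act as miR-122 inhibitors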
Numbers stand for hits; . = inactive; / = no result given; [ ] = another dose, or the depositor's remark. Compounds with a hit are over-represented: about 1.2% of the library has one in this group of screens.

SMILES | C2C12 statin | NSD2 HMT inh | PglD inh | miR122 inh
COc1ccc(C2/C(=C(/O)c3ccccc3)C(=O)C(=O)N2CCO)cc1 (configuration not stated) | 87 | . | . | .
C[C@H](CO)N1C[C@H](C)[C@H](CN(C)S(=O)(=O)c2cccs2)Oc2ccc(NC(=O)CCN3CCOCC3)cc2C1=O | . | / | . | .
CCOc1cc(S(=O)(=O)NCc2ccccn2)c(C)cc1C | / | . | / | /
O=C(C1CCC1)N1CC[C@@H]2[C@H]1c1cc(-c3cccc(F)c3)ccc1N[C@@H]2CO | . | / | . | .
Cc1ccc(C)c(S(=O)(=O)NCC(c2ccc3c(c2)OCO3)N2CCOCC2)c1 (configuration not stated) | . | . | . | 101
OC[C@H]1[C@H](c2ccc(C#Cc3ccccc3)cc2)[C@@H]2CN(CC3CCOCC3)CCCCN12 | / | / | . | .
CCCCCn1c(N2CCC(C(N)=O)CC2)nc2c1c(=O)[nH]c(=O)n2C | 107 | . | . | .
Cc1ccc(C)c(S(=O)(=O)N2CCC(c3nc4c(nnn4Cc4ccc5c(c4)OCCO5)c(=O)[nH]3)CC2)c1 | 77 | . | . | .
C[C@H]1CN([C@@H](C)CO)C(=O)c2cccc(NS(=O)(=O)c3cn(C)cn3)c2O[C@@H]1CN(C)C(=O)Nc1cccc2ccccc12 | . | / | . | .
Oc1ccc(N2CCN(c3nnnn3-c3ccccc3)CC2)cc1 | . | . | . | .
C[C@@H]1CN([C@@H](C)CO)C(=O)c2cc(C#Cc3ccccc3)cnc2O[C@@H]1CN(C)C(=O)C1CC1 | . | / | . | .
C[C@H]1CN([C@@H](C)CO)C(=O)c2cccc(NS(=O)(=O)c3cccs3)c2O[C@@H]1CN(C)CC1CC1 | . | / | . | .
CCOc1ccc(-n2c(SCC(=O)Nc3ccc4c(c3)OCO4)nc3ccccc3c2=O)cc1 | / | . | . | .
C[C@@H]1CN([C@@H](C)CO)C(=O)c2cccc(NC(=O)C3CC3)c2O[C@H]1CN(C)Cc1ccc(C(=O)Nc2ccccc2N)cc1 | . | / | . | .
Cc1noc(C)c1NC(=O)N(C)C[C@@H]1OCCCC[C@H](C)Oc2ccc(NC(=O)Nc3ccc(F)cc3)cc2C(=O)N([C@H](C)CO)C[C@@H]1C | / | / | . | .
CCOC(=O)C1CCCN(Cc2cc(Br)ccc2OC)C1 (configuration not stated) | . | / | . | .
CCN(CC)S(=O)(=O)c1ccc(NC(=O)c2ccc(N(C)S(C)(=O)=O)cc2)cc1 | 104 | . | . | .
COc1ccc([C@H]2CC(=O)C=C(c3ccccc3)C2)cc1OC | 80 | / | . | .
Cc1ccc(S(=O)(=O)N[C@H]2CC[C@H](CC(=O)NCCc3ccncc3)O[C@H]2CO)cc1 | . | / | . | /
COc1ccc(C(CNC(=O)c2ccc(N3CCCC3=O)cc2)N(C)C)cc1 (configuration not stated) | 84 | . | . | .
O=C(C[C@H]1C[C@@H]2c3cc(NC(=O)NC4CCCCC4)ccc3O[C@@H]2[C@@H](CO)O1)NCC1CC1 | . | / | . | .
COc1ccc(C(=O)Nc2c3c(nn2-c2ccc([N+](=O)[O-])cc2)CS(=O)(=O)C3)cc1 | . | . | . | .
C[C@H](O)C#Cc1ccc2c(c1)O[C@@H](CN(C)C(=O)C1CCCCC1)[C@H](C)CN([C@H](C)CO)S2(=O)=O | . | / | . | .
CC(=O)C1=C(N2CCCCC2)CCC1=O | 95 | . | . | .
CCN(CC)C(=O)C1CCN(Cc2cccc(OCc3ccccc3)c2)CC1 | / | . | . | .
SMILES | C2C12 statin | NSD2 HMT inh | PglD inh | miR122 inh
CCCCn1nc2cc(C(=O)NCc3ccc(C(F)(F)F)cc3C(F)(F)F)ccc2c1OCC | 83 | / | . | .
Cn1c(=S)oc2ccccc21 | 89 | . | . | .
Nc1ncc(Br)cc1S(=O)(=O)NCCc1ccccc1 | . | . | . | 105.5
COc1ccc(C(=O)OCC(=O)N2CCN(C(=O)c3ccco3)CC2)cc1OC | 88 | . | . | .
COc1ccc(OCC(=O)Nc2nc3ccccc3[nH]2)cc1 | 74 | . | . | .
Cc1cc(C)c(S(=O)(=O)NCc2ccccn2)cc1C | . | . | . | 101
CC(=O)N1CCN(c2nnnn2-c2ccccc2)CC1 | 126 | . | . | .
c1cncc(-c2noc(C34CC5CC(CC(C5)C3)C4)n2)c1 | . | . | . | .
CC(=O)C[C@@H](O)CC(=O)[C@@H]1OC(=O)CCCCCCc2ccccc21 | 112 | / | . | .
CCN1C(=O)CC(N2CCN(c3ccc(C(=O)c4ccccc4)cc3)CC2)C1=O (configuration not stated) | . | . | . | .
O=c1c2c([nH]c3ccc(Br)cc13)CCCC2 | 126.3 | . | . | .
C[C@H]1CN([C@@H](C)CO)C(=O)c2cccc(NS(=O)(=O)c3cccs3)c2O[C@@H]1CN(C)Cc1ccc(C(F)(F)F)cc1 | . | / | . | 118.9[16.7 µM]

Screening data deposited in PubChem BioAssay by Broad Institute.
